{"source": "PubChem BioAssay (Tox21)", "note": "Values without a mark were called inactive. Calls come from the whole dose curve; as a rule, active = well fitted activation curve with a large enough effect in the repeat runs; inconclusive = weak or mixed curves; inactive = flat fitted curve, though single readings scatter. % is set by controls: 0 for no effect and ±100 for the full control effect.", "data": [{"test": "Caspase-3/7 induction in CHO-K1 cells by small molecules, qHTS assay (AID 1346980); note: nearly all actives have a fitted effect of over 15% in size", "settings": "CHO-K1 caspase-3/7 induction, Caspase-Glo luminescence, 17 h; series mostly up to 92.4 µM; caspase-3/7 activation: at the top concentration", "excerpt": "National Center for Advancing Translational Sciences [NCATS]\nNIH Chemical Genomics Center [NCGC]\nU.S. Environmental Protection Agency [EPA]\nNational Institutes of Environmental Health Sciences [NIEHS]\nNational Toxicology Program [NTP]\nApoptosis is a process of programmed cell death and plays a central role in the development of multicellular organisms. It is a highly regulated process and induces cell death by activating caspases, which are the members of cysteine aspartic acid-specific protease (caspase) family. Caspases involved in apoptosis are classified by their mechanism of action as initiator caspases (caspase-2, -8, -9 and -10) and executioner caspases (caspase-3, -6, and -7). Inhibition of apoptosis results in number of cancers, autoimmune diseases, inflammatory diseases and viral infection. To identify small molecule compounds that induce apoptosis, a homogeneous, luminescent Caspase-Glo 3/7 assay was used. Wild type CHO-K1 cells were used to screen Tox21 libraries for identifying caspase-3/7 activity inducers.\nCHO-K1 cells were dispensed at 1,500 per well in 5uL of culture medium into white solid bottom 1536-well plates (Corning Life Sciences, Corning, NY) using a Multidrop Combi (Thermo Scientific, Waltham, MA) dispenser. The assay plates were incubated at 37 C and 5% CO2 for 5hr, and then 23nL of compounds dissolved in DMSO and positive control were transferred using a Pintool station (Wako, San Diego, CA). The assay plates were incubated at 37C and 5% CO2 for 17hr. For caspase-3/7 activity read, 4uL of Caspase-Glo 3/7 reagent (Promega Corporation, Madison, WI) was added to each well of the assay plates using Flying Reagent Dispenser (FRD, Aurora Discovery, San Diego, CA) and incubated the assay plates at room temperature for 30min. The luminescence signal was quantified using a ViewLux plate reader (Perkin Elmer, Shelton, CT).", "values": [{"smiles": "COC(=O)C(C)O", "note": "(stereo not given)", "caspase-3/7 activation": "-1.34%"}, {"smiles": "CC(C)(C)c1ccc(OC(=O)c2ccccc2O)cc1", "caspase-3/7 activation": "-0.392%"}, {"smiles": "CC(C)CC(=O)OCc1ccccc1", "caspase-3/7 activation": "0.403%"}, {"smiles": "CN(C)CCOc1ccccc1Cc1ccccc1", "caspase-3/7 activation": "-0.436% [at 42.5 µM]"}, {"smiles": "CCOC(=O)c1ccccc1O", "caspase-3/7 activation": "-0.89% [at 42.5 µM]"}, {"smiles": "Cc1nc(N)nc(N)c1-c1ccc(Cl)c(Cl)c1", "caspase-3/7 activation": "0.902% [at 42.5 µM]"}, {"smiles": "COc1ccc(S(=O)(=O)Nc2nnc(CC(C)C)s2)cc1", "caspase-3/7 activation": "0.24% [at 42.5 µM]"}, {"smiles": "CCCCCCCCCCCCOCCOS(=O)(=O)O", "caspase-3/7 activation": "-1.06%"}, {"smiles": "CCOc1ccc(OCC)c(Cl)c1", "caspase-3/7 activation": "-0.278%"}, {"smiles": "CC1=C(O)C(=O)OC1C", "note": "(stereo not given)", "caspase-3/7 activation": "0.423%"}, {"smiles": "CC(C)(CO)[C@@H](O)C(=O)NCCC(=O)O", "caspase-3/7 activation": "0.024%"}, {"smiles": "CCN(CC)CCOc1ccc(Cc2ccccc2)cc1", "caspase-3/7 activation": "0.277% [at 42.5 µM]"}, {"smiles": "O=C1CCN(c2ccccc2)N1", "caspase-3/7 activation": "-0.909%"}, {"smiles": "CCCCNc1cc(C(=O)O)cc(S(N)(=O)=O)c1Oc1ccccc1", "caspase-3/7 activation": "-0.298% [at 42.5 µM]"}, {"smiles": "CN(C)CC[C@@H](c1ccc(Cl)cc1)c1ccccn1", "caspase-3/7 activation": "0.129% [at 42.5 µM]"}, {"smiles": "CCN(O)CC", "caspase-3/7 activation": "1.29%"}, {"smiles": "O=c1[nH]cnc2c1ncn2[C@@H]1O[C@H](CO)[C@@H](O)[C@H]1O", "caspase-3/7 activation": "0.0905% [at 42.5 µM]"}, {"smiles": "O=C1CCC(C2CCCCC2)CC1", "caspase-3/7 activation": "-1.23%"}, {"smiles": "O=C(Cl)c1cccc([N+](=O)[O-])c1", "caspase-3/7 activation": "-0.756%"}, {"smiles": "CCOc1ccccc1N", "caspase-3/7 activation": "-0.323%"}, {"smiles": "NC1=NCC2c3ccccc3Cc3ccccc3N12", "note": "(stereo not given)", "caspase-3/7 activation": "-0.855% [at 42.5 µM]"}, {"smiles": "CC(Oc1c(Cl)cccc1Cl)C1=NCCN1", "note": "(stereo not given)", "caspase-3/7 activation": "0.228% [at 42.5 µM]"}, {"smiles": "CC1=C(CC(=O)O)c2cc(F)ccc2/C1=C\\c1ccc(S(C)(=O)=O)cc1", "caspase-3/7 activation": "0.001% [at 42.5 µM]"}, {"smiles": "FC(F)(F)C(F)(F)C(F)(F)C(F)(F)C(F)(F)C(F)(F)C(F)(F)C(F)(F)Br", "caspase-3/7 activation": "-1.33% [at 42.5 µM]"}, {"smiles": "CO[C@@]1(NC(=O)CSCC#N)C(=O)N2C(C(=O)O)=C(CSc3nnnn3C)CS[C@@H]21", "caspase-3/7 activation": "-0.0444% [at 42.5 µM]"}, {"smiles": "COc1ccc2nc(NC(=O)Nc3ccccc3)sc2c1", "caspase-3/7 activation": "-5.24% [at 42.5 µM]"}, {"smiles": "Cc1ccc([N+](=O)[O-])c(N)c1", "caspase-3/7 activation": "-0.976%"}, {"smiles": "CCOC(=O)[C@H](CCc1ccccc1)N[C@@H](C)C(=O)N1Cc2cc(OC)c(OC)cc2C[C@H]1C(=O)O", "caspase-3/7 activation": "0.179% [at 42.5 µM]"}, {"smiles": "FC(F)(F)c1ccccc1", "caspase-3/7 activation": "1.43%"}, {"smiles": "CN(C)C(=O)NC1(c2ccccc2)CCN(CCC[C@]2(c3ccc(Cl)c(Cl)c3)CCCN(C(=O)c3ccccc3)C2)CC1", "caspase-3/7 activation": "-0.059% [at 19 µM]"}, {"smiles": "Cc1ccccc1C(=O)Nc1ccc(C(=O)N2CCCC(O)c3cc(Cl)ccc32)c(C)c1", "note": "(stereo not given)", "caspase-3/7 activation": "-2.31% [at 42.5 µM]"}, {"smiles": "CC(C)S", "caspase-3/7 activation": "1.02%"}, {"smiles": "O=C1C=CC(=O)O1", "caspase-3/7 activation": "-0.334%"}, {"smiles": "CCNCCO", "caspase-3/7 activation": "-0.363%"}, {"smiles": "CCOC(=O)C(Br)c1ccccc1", "note": "(stereo not given)", "caspase-3/7 activation": "-0.393%"}, {"smiles": "C=Cc1ccccc1", "caspase-3/7 activation": "-0.235%"}, {"smiles": "O=C1CCCc2ccccc21", "caspase-3/7 activation": "0.671%"}, {"smiles": "O=C1N(c2ccccc2)c2ccccc2C1(Cc1ccncc1)Cc1ccncc1", "caspase-3/7 activation": "2.18% [at 42.5 µM]"}, {"smiles": "Clc1cccc(-c2cc(Cl)cc(Cl)c2)c1", "caspase-3/7 activation": "2.97%"}, {"smiles": "CCC(=O)Nc1ccc(O)cc1", "caspase-3/7 activation": "0.841% [at 42.5 µM]"}]}]}
